# From the supplement of paper PMC8728848
# The full list was thinned out, with the strongest signals kept by preference.
# Columns and labels:
# Assay in all cases: glycan array binding signal (z-score within array); higher = stronger binding
# Details in all cases: glycan notation: IUPAC condensed, linker removed
# GalNAc(b1-4)Gal(b1-4)Glc = target: GalNAc(b1-4)Gal(b1-4)Glc
# How it was run: (§1)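 Negative Z-scores can be read as non-binding. The Z-score is calculated within each array and then averaged across arrays of one protein sequence at different concentrations or buffers and across linkers. Arrays, 3228 in all, were curated from the Consortium for Functional Glycomics database and kept only where the protein sequence was available.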
# GalNAc(b1-4)GlcNAc = target: GalNAc(b1-4)GlcNAc
# How it was run: as §1
# [1] = target: GalNAc(b1-4)GlcNAc(b1-3)GalNAc(b1-4)GlcNAc
# How it was run: as §1
# [2] = target: GlcNAc(b1-2)Man(a1-3)[GlcNAc(b1-2)Man(a1-6)]Man(b1-4)GlcNAc(b1-4)[Fuc(a1-6)]GlcNAc
# How it was run: as §1
# [3] = target: GlcNAc(b1-2)[GlcNAc(b1-6)]Man(a1-6)[GlcNAc(b1-2)Man(a1-3)]Man(b1-4)GlcNAc(b1-4)[Fuc(a1-6)]GlcNAc
# How it was run: as §1
# [4] = target: GlcNAc(b1-3)Gal(b1-4)GlcNAc(b1-2)[GlcNAc(b1-3)Gal(b1-4)GlcNAc(b1-6)]Man(a1-6)[GlcNAc(b1-3)Gal(b1-4)GlcNAc(b1-2)Man(a1-3)]Man(b1-4)GlcNAc(b1-4)GlcNAc
# How it was run: as §1
# [5] = target: GlcNAc(b1-3)Gal(b1-4)GlcNAc(b1-3)Gal(b1-4)GlcNAc(b1-2)Man(a1-3)[GlcNAc(b1-3)Gal(b1-4)GlcNAc(b1-3)Gal(b1-4)GlcNAc(b1-2)Man(a1-6)]Man(b1-4)GlcNAc(b1-4)GlcNAc
# How it was run: as §1
# [6] = target: GlcNAc(b1-3)Gal(b1-4)GlcNAc(b1-3)Gal(b1-4)GlcNAc(b1-3)Gal(b1-4)GlcNAc(b1-3)Gal(b1-4)GlcNAc(b1-2)[GlcNAc(b1-3)Gal(b1-4)GlcNAc(b1-3)Gal(b1-4)GlcNAc(b1-3)Gal(b1-4)GlcNAc(b1-3)Gal(b1-4)GlcNAc(b1-6)]Man(a1-6)[GlcNAc(b1-3)Gal(b1-4)GlcNAc(b1-3)Gal(b1-4)GlcNAc(b1-3)Gal(b1-4)GlcNAc(b1-3)Gal(b1-4)GlcNAc(b1-2)Man(a1-3)]Man(b1-4)GlcNAc(b1-4)[Fuc(a1-6)]GlcNAc
# How it was run: as §1
# GlcNAc(b1-6)GalNAc = target: GlcNAc(b1-6)GalNAc
# How it was run: as §1
# [7] = target: Neu5Ac(a2-3)Gal(b1-3)GlcNAc(b1-2)Man(a1-3)[Neu5Ac(a2-3)Gal(b1-3)GlcNAc(b1-2)Man(a1-6)]Man(b1-4)GlcNAc(b1-4)GlcNAc
# How it was run: as §1
# [8] = target: Neu5Ac(a2-3)Gal(b1-3)[Fuc(a1-4)]GlcNAc(b1-3)Gal(b1-3)[Fuc(a1-4)]GlcNAc
# How it was run: as §1
# [9] = target: Neu5Ac(a2-3)Gal(b1-4)GlcNAc(b1-2)Man(a1-3)[Neu5Ac(a2-3)Gal(b1-4)GlcNAc(b1-2)Man(a1-6)]Man(b1-4)GlcNAc(b1-4)[Fuc(a1-6)]GlcNAc
# How it was run: as §1
# [10] = target: Neu5Ac(a2-3)Gal(b1-4)GlcNAc(b1-2)[Neu5Ac(a2-3)Gal(b1-4)GlcNAc(b1-6)]Man(a1-6)[Neu5Ac(a2-3)Gal(b1-4)GlcNAc(b1-2)Man(a1-3)][GlcNAc(b1-4)]Man(b1-4)GlcNAc(b1-4)GlcNAc
# How it was run: as §1
# [11] = target: Neu5Ac(a2-3)Gal(b1-4)[Fuc(a1-3)]GlcNAc(b1-3)Gal
# How it was run: as §1
# [12] = target: Neu5Ac(a2-3)Gal(b1-4)[Fuc(a1-3)]GlcNAc6S
# How it was run: as §1
# [13] = target: Neu5Ac(a2-3)[GalNAc(b1-4)]Gal(b1-4)GlcNAc
# How it was run: as §1
# Neu5Ac(a2-6)Gal = target: Neu5Ac(a2-6)Gal
# How it was run: as §1
# [14] = target: Neu5Ac(a2-6)Gal(b1-4)GlcNAc(b1-2)Man(a1-3)[Neu5Ac(a2-3)Gal(b1-4)GlcNAc(b1-2)Man(a1-6)]Man(b1-4)GlcNAc(b1-4)GlcNAc
# How it was run: as §1
# [15] = target: Neu5Ac(a2-6)Gal(b1-4)GlcNAc(b1-2)Man(a1-6)[Gal(b1-4)GlcNAc(b1-2)Man(a1-3)]Man(b1-4)GlcNAc(b1-4)GlcNAc
# How it was run: as §1
# [16] = target: Neu5Ac(a2-6)Gal(b1-4)GlcNAc(b1-3)Gal(b1-4)GlcNAc(b1-3)Gal(b1-4)GlcNAc(b1-2)Man(a1-3)[Neu5Ac(a2-6)Gal(b1-4)GlcNAc(b1-3)Gal(b1-4)GlcNAc(b1-3)Gal(b1-4)GlcNAc(b1-2)Man(a1-6)]GalNAc
# How it was run: as §1
# [17] = target: Neu5Ac(a2-6)Gal(b1-4)GlcNAc(b1-6)GalNAc
# How it was run: as §1
# [18] = target: Neu5Ac(a2-8)Neu5Ac(a2-3)Gal(b1-3)GalNAc(b1-4)[Neu5Ac(a2-3)]Gal(b1-4)Glc
# How it was run: as §1
# [19] = target: Neu5Ac(a2-8)Neu5Ac(a2-3)Gal(b1-4)GlcNAc
# How it was run: as §1
# [20] = target: Neu5Ac(a2-8)Neu5Ac(a2-3)[Gal(b1-3)GalNAc(b1-4)]Gal(b1-4)Glc
# How it was run: as §1
# [21] = target: Neu5Gc(a2-3)Gal(b1-4)[Fuc(a1-3)]GlcNAc
# How it was run: as §1
# [22] = target: Neu5Gc(a2-8)Neu5Gc(a2-3)Gal(b1-4)GlcNAc(b1-3)Gal(b1-4)GlcNAc
# How it was run: as §1
binder,measurement,setting,value
"Erv46-EDTA (Saccharomyces cerevisiae), P39727 (protein) MKFLVNVALVFMVVYISYIYAAAPEHHHHHHDYDIPTTENLYFQGAMDSVVTRPQLVVDRDRHAKLELNMDVTFPSMPCDLVNLDIMDDSGEMQLDILDAGFTMSRLNSEGRPVGDATELHVGGNGDGTAPVNNDPNYCGPCYGAKDQSQNENLAQEEKVCCQDCDAVRSAYLEAGWAFFDGKNIEQCEREGYVSKINEHLNEGCRIKGSAQINRIQGNLHFAPGKPYQNAYGHFHDTSLYDKTSNLNFNHIINHLSFGKPIQSHSKLLGNDKRHGGAVVATSPLDGRQVFPDRNTHFHQFSYFAKIVPTRYEYLDNVVIETAQFSATFHSRPLAGGRDKDHPNTLHVRGGIPGMFVFFEMSPLKVINKEQ",glycan array binding signal (z-score),GalNAc(b1-4)Gal(b1-4)Glc,-0.674
same,glycan array binding signal (z-score),GalNAc(b1-4)GlcNAc,0.697
same,glycan array binding signal (z-score),[1],-0.443
same,glycan array binding signal (z-score),[2],6.37
same,glycan array binding signal (z-score),[3],1.14
same,glycan array binding signal (z-score),[4],2.9
same,glycan array binding signal (z-score),[5],3.36
same,glycan array binding signal (z-score),[6],0.589
same,glycan array binding signal (z-score),GlcNAc(b1-6)GalNAc,-0.565
same,glycan array binding signal (z-score),[7],1.06
same,glycan array binding signal (z-score),[8],-0.483
same,glycan array binding signal (z-score),[9],0.11
same,glycan array binding signal (z-score),[10],-0.335
same,glycan array binding signal (z-score),[11],-0.531
same,glycan array binding signal (z-score),[12],-0.585
same,glycan array binding signal (z-score),[13],0.122
same,glycan array binding signal (z-score),Neu5Ac(a2-6)Gal,-0.121
same,glycan array binding signal (z-score),[14],-0.318
same,glycan array binding signal (z-score),[15],-0.053
same,glycan array binding signal (z-score),[16],3.54
same,glycan array binding signal (z-score),[17],-0.855
same,glycan array binding signal (z-score),[18],-0.029
same,glycan array binding signal (z-score),[19],-0.501
same,glycan array binding signal (z-score),[20],-0.605
same,glycan array binding signal (z-score),[21],0.625
same,glycan array binding signal (z-score),[22],-0.449
